# The sample as a whole holds a higher share of the strongest signals than the screen did.
# What was measured:
# Assay in all cases: glycan array binding signal (z-score within array); higher = stronger binding
# Details in all cases: glycan notation: IUPAC condensed, linker removed
# [1] = tested on: GlcA(b1-3)Gal
# Outline: (§1)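 The binding signal is a Z-score computed within each array. Data were drawn from 3228 arrays in the Consortium for Functional Glycomics database, restricted to those with a known protein sequence. Scores were averaged over arrays of the same protein sequence at different concentrations or buffers, and over linkers, and negative values can be taken as non-binding.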
# [2] = tested on: GlcA(b1-3)GlcNAc
# Outline: as §1
# [3] = tested on: GlcNAc(a1-4)Gal(b1-4)GlcNAc(b1-3)Gal(b1-4)Glc
# Outline: as §1
# [4] = tested on: GlcNAc(a1-4)Gal(b1-4)GlcNAc(b1-3)Gal(b1-4)[Fuc(a1-3)]GlcNAc(b1-3)Gal(b1-4)[Fuc(a1-3)]GlcNAc
# Outline: as §1
# [5] = tested on: Glc(b1-6)Glc
# Outline: as §1
# [6] = tested on: GlcNAc(a1-3)Gal(b1-4)GlcNAc
# Outline: as §1
# [7] = tested on: Glc(a1-6)Glc(a1-6)Glc
# Outline: as §1
# [8] = tested on: GlcNAc(a1-4)Gal(b1-4)GlcNAc(b1-3)Gal(b1-4)GlcNAc(b1-3)Gal(b1-4)GlcNAc
# Outline: as §1
# [9] = tested on: Glc(b1-4)Glc
# Outline: as §1
# [10] = tested on: GlcNAc(a1-4)Gal(b1-4)GlcNAc(b1-3)Gal(b1-4)GlcNAc
# Outline: as §1
# Sequence of Neurocan (Homo sapiens), O14594 (O14594 other isoform, or with tags, fused parts or gaps): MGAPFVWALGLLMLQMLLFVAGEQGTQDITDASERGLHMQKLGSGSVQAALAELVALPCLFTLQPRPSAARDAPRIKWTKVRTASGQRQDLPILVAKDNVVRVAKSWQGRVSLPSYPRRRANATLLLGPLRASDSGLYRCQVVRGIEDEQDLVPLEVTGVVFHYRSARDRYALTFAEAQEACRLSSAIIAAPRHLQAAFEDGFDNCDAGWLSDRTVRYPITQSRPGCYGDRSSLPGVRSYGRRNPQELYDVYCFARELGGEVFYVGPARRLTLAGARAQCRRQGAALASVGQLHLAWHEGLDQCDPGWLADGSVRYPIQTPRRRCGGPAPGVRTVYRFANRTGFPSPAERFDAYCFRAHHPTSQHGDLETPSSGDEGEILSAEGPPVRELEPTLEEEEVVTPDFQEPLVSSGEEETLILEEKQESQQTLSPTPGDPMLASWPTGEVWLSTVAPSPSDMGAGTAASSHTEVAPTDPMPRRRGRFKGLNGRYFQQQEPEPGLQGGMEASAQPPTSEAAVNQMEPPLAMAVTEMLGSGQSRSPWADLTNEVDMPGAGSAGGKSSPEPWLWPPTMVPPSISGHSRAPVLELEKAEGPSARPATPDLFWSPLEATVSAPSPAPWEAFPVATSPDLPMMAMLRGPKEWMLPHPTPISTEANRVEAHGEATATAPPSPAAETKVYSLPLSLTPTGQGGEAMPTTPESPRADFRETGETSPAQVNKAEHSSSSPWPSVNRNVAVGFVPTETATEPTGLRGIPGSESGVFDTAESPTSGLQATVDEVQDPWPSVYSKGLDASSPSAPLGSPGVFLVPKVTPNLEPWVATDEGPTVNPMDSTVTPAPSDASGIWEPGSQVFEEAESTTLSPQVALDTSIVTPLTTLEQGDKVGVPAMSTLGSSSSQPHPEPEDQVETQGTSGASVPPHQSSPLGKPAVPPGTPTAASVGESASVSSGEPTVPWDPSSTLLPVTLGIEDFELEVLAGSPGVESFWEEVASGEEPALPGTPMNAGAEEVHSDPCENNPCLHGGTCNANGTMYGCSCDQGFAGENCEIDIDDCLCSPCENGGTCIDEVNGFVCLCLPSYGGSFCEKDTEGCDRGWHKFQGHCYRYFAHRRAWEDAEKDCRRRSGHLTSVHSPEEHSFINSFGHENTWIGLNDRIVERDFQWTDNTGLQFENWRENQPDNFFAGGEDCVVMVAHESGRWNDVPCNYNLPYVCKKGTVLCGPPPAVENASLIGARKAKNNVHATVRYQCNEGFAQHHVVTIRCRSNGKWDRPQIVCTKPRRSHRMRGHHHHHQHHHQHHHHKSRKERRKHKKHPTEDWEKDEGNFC
# Sequence of CHI3L1 (Homo sapiens), P36222 (P36222 whole entry): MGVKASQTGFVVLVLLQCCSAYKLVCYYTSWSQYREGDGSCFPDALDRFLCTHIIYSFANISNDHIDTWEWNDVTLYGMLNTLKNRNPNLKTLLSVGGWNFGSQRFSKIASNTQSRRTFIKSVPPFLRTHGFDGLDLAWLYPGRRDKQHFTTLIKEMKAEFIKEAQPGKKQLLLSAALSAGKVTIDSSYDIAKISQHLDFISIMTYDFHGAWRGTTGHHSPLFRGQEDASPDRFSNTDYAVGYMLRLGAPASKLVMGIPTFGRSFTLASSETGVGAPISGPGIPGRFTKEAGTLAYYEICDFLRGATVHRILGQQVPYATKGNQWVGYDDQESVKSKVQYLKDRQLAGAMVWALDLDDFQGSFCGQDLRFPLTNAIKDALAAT
# Sequence of PILRa (Mus musculus), Q2YSF3 (Q2YSF3 entry or part of it): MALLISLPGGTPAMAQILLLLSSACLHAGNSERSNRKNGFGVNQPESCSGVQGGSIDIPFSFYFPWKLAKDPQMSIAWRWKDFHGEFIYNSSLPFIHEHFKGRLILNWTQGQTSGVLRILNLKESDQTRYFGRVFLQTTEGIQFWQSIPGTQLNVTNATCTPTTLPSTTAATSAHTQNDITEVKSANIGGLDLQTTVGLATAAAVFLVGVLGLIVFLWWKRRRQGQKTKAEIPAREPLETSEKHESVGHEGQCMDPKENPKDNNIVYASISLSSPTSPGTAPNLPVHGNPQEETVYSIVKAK
# Sequence of 6RG (Lolium perenne), B9U140 (B9U140 entry or part of it): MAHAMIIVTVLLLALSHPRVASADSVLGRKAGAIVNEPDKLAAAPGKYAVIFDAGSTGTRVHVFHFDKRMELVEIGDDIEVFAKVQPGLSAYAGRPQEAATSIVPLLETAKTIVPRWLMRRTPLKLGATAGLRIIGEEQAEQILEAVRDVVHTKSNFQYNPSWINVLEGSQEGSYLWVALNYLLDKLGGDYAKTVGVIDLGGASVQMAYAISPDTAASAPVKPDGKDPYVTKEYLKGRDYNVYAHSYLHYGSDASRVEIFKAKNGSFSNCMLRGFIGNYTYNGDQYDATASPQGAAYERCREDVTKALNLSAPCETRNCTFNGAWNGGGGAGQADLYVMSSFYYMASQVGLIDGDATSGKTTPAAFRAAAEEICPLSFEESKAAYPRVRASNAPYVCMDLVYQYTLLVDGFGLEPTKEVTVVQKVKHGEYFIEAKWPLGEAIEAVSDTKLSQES
# Sequence of CHT (Homo sapiens) (chain, as listed by the source): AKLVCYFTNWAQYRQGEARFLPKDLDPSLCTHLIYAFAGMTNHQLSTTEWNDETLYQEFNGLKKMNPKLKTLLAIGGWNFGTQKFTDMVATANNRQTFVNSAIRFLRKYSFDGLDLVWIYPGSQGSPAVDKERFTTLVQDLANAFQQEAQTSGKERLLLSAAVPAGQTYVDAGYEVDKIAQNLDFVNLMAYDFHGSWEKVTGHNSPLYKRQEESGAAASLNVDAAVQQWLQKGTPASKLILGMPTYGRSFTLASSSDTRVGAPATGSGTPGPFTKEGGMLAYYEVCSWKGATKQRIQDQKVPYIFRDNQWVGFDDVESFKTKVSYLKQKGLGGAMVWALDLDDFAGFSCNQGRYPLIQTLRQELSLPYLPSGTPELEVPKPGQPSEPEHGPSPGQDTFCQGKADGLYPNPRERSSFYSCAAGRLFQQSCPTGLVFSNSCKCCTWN
# Sequence of Regenerating Gene IV (Homo sapiens), Q9BYZ8 (Q9BYZ8 whole entry, looked up): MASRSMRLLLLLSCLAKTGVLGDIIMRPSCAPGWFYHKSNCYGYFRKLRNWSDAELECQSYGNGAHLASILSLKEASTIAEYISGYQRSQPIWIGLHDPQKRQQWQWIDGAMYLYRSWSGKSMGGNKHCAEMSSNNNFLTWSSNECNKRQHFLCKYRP
# Sequence of Aggrecan (Rattus norvegicus), NP_071526 (chain, as listed by the source): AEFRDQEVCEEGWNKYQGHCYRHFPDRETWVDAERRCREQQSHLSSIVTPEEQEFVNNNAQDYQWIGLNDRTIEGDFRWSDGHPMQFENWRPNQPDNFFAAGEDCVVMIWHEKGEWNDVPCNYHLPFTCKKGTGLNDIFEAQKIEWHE
# Sequence of PILRb (Mus musculus), Q2YSF2 (Q2YSF2 entry or part of it): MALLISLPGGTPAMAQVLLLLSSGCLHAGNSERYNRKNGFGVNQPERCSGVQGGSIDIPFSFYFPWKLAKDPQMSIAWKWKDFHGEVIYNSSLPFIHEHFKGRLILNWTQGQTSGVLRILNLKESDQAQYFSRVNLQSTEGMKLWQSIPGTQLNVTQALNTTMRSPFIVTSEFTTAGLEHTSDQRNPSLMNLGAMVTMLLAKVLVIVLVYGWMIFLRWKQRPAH
# Sequence of C3b (Homo sapiens), P01024 (P01024 23-667): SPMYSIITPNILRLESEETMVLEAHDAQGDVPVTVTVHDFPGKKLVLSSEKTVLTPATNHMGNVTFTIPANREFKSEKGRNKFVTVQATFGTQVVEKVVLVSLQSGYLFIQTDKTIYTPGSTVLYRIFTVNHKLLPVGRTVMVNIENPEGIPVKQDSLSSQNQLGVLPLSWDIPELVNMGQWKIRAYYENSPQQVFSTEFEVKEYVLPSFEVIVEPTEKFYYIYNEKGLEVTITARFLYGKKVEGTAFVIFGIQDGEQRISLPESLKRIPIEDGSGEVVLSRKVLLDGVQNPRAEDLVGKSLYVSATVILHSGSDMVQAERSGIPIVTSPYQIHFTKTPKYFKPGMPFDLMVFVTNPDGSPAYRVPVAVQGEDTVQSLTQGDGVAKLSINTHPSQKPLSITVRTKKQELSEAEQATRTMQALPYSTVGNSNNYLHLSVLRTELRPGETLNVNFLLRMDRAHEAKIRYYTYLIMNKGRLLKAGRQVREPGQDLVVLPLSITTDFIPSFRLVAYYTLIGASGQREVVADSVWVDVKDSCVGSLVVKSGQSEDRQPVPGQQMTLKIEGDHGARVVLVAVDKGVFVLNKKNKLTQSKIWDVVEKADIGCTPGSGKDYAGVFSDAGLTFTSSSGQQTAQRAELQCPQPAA
substance,measurement,setting,value
"Neurocan (Homo sapiens), O14594",glycan array binding signal (z-score),[1],0.453
same,glycan array binding signal (z-score),[2],10.5
same,glycan array binding signal (z-score),[3],-0.326
same,glycan array binding signal (z-score),[4],4.73
"C3b (Homo sapiens), P01024",glycan array binding signal (z-score),[5],3.33
"6RG (Lolium perenne), B9U140",glycan array binding signal (z-score),[6],-0.228
"CHI3L1 (Homo sapiens), P36222",glycan array binding signal (z-score),[7],-0.073
same,glycan array binding signal (z-score),[8],-0.129
"PILRa (Mus musculus), Q2YSF3",glycan array binding signal (z-score),[7],-0.233
same,glycan array binding signal (z-score),[5],-0.169
CHT (Homo sapiens),glycan array binding signal (z-score),"[6]; mutation: D138V, E140I",-0.189
"Regenerating Gene IV (Homo sapiens), Q9BYZ8",glycan array binding signal (z-score),[9],5.46
"PILRb (Mus musculus), Q2YSF2",glycan array binding signal (z-score),[10],0.156
"Siglec-8 (Homo sapiens), Q9NYZ4",glycan array binding signal (z-score),[3],-0.267
"Aggrecan (Rattus norvegicus), NP_071526",glycan array binding signal (z-score),[4],0.828

# From the supplement of paper PMC8728848
